In PubChem BioAssay (NCI):
This is part of a sample that, as a whole, favours compounds with a hit. Of some 79,000 tested, about 15% had one in any assay. Cut-off read from the data, not from the text of the source: active = growth inhibition above about 70%; inactive = the rest.

Legend:
[1] = NCI Yeast Anticancer Drug Screen. Data for the rad50 strain (AID 155);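 note: 0% = growth of vehicle-only cultures of the same strain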; conditions: S. cerevisiae rad50 strain growth inhibition; at 50.0 µM; stronger effect = higher value
In short: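 Genetically altered yeast (DNA repair pathway); compound treatment; growth inhibition vs vehicle ctrl.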

[2] = NCI Yeast Anticancer Drug Screen. Data for the mec2-1 strain (AID 157); conditions: S. cerevisiae mec2-1 strain, at 50.0 µM, stronger effect = higher value
In short: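 Growth inhibition is read against vehicle-treated controls after compound exposure of the mec2-1 yeast strain, which is defective in DNA damage repair or cell cycle control.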

[3] = NCI Yeast Anticancer Drug Screen. Data for the sgs1 mgt1 strain (AID 161);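 note: 0% = growth of cultures given vehicle only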; conditions: S. cerevisiae sgs1 mgt1 strain, at 50.0 µM, stronger effect = higher value
In short: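 This yeast growth screen uses a strain with defined DNA-repair lesions; compound-treated growth is compared with vehicle-treated growth.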

[4] = NCI Yeast Anticancer Drug Screen. Data for the cln2 rad14 strain (AID 165);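 note: 0% = growth equal to vehicle treated cultures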; conditions: S. cerevisiae cln2 rad14 strain, at 50.0 µM, stronger effect = higher value
In short: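 Growth inhibition, relative to vehicle-treated controls, is the read-out. The test organism is a yeast strain with defined genetic alterations, cln2 rad14.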

[5] = NCI Yeast Anticancer Drug Screen. Data for the bub3 strain (AID 167); conditions: S. cerevisiae bub3 mutant strain, at 50.0 µM, stronger effect = higher value
In short: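 Yeast carrying a defined mutation is treated with each compound, and growth is compared with that of vehicle-exposed cells to give inhibition.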

[6] = NCI Yeast Anticancer Drug Screen. Data for the mlh1 rad18 strain (AID 175); conditions: S. cerevisiae mlh1 rad18 strain growth inhibition; at 50.0 µM; stronger effect = higher value
In short: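 Cells of a genetically altered yeast strain, deficient in DNA damage repair, were treated with compound. Their growth was then compared with that of vehicle-treated cultures to give inhibition.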

Measured: growth inhibition

CN(C)c1nc(N)nc(CS)n1
inactive: [1] 10.8% | [2] 10.4% | [3] -9.05% | [4] 10.3% | [5] -4.15% | [6] -39.5%

COc1cccc2c1[C@@]1(C)C3C(=O)OC(C)(c4ccccc43)[C@@]1(C)C2=O (stereo not given in full)
inactive: [1] 39.4% | [2] 20.7% | [3] -7.45% | [4] 23.1% | [5] -4.1% | [6] 9.35%

O=c1[nH]ncc2ccc([N+](=O)[O-])cc12
inactive: [1] 6.45% | [2] 7.9% | [3] -1.25% | [4] -1.25% | [5] -2.3% | [6] -6.8%

[Cl-].[Nd+3].[O-]/N=C(\c1ccccc1)c1ccccn1.[O-]/N=C(\c1ccccc1)c1ccccn1.[O-]/N=C(\c1ccccc1)c1ccccn1
inactive: [1] 50.1% | [2] 35.4% | [3] 42.6% | [4] 25.2% | [5] 47% | [6] 58%

COc1cc(/C=C(\C#N)C(N)=O)cc(Br)c1O
inactive: [1] -13.5% | [2] -24% | [3] 15.9% | [4] 8.65% | [5] 7.45% | [6] -7.35%

COc1ccc(C(=O)c2cc(OC)c(OC)c(OC)c2)cc1OC
inactive: [1] -21.9% | [2] -27.2% | [3] -13.8% | [4] 0.3% | [5] 7.45% | [6] -10.4%

COC(=S)OC1CC(n2cnc3c(N)ncnc32)OC1CO[Si](C)(C)C(C)(C)C (stereo not given)
inactive: [1] -10.2% | [2] -8.25% | [3] 2.55% | [4] -1.2% | [5] 11.1% | [6] 4.9%

C/C=C/C(=O)OCCC[N+](C)(C)C
inactive: [1] 8.8% | [2] 12.3% | [3] 2.8% | [4] -0.95% | [5] 13.9% | [6] -23.8%

O=C(Nc1ccccc1)c1ccccc1Cl
inactive: [1] 24.5% | [2] -0.15% | [3] 0.35% | [4] 2.8% | [5] -3.05% | [6] 12.3%

COc1nc(NC2OC(CO)C(O)C(O)C2O)c(C(C)=O)c(=O)[nH]1 (stereo not given)
inactive: [1] 2.8% | [2] 1.05% | [3] 12.6% | [4] -0.1% | [5] -14.8% | [6] -3.95%

CCCCCCC(=O)/C=C/c1ccccc1OCOC
inactive: [1] -3.35% | [2] -9.8% | [3] 4.6% | [4] -13.7% | [5] -18.9% | [6] -4.45%

CC(C)NC1(C#N)CCN(Cc2ccccc2)CC1
inactive: [1] -29.8% | [2] -45.1% | [3] -41.4% | [4] 10.2% | [5] -29.1% | [6] -37.5%

CC(NC(=O)C(Cc1ccccc1)NC(=O)OCc1ccccc1)C(=O)NC1C(CO)OC(n2cnc3c(N)ncnc32)C1O (stereo not given)
inactive: [1] 15.3% | [2] -3.9% | [3] -2.1% | [4] -1.1% | [5] -2.5% | [6] 16.5%

Cc1cccc(Cl)c1NC(=O)COc1ccc(Cl)cc1
inactive: [1] 5.75% | [2] 5.75% | [3] 38.2% | [4] 1.65% | [5] 30.9% | [6] 26.2%

CCCCOB(OCCCC)Oc1c(C(C)(C)C)cc(C)cc1C(C)(C)C
inactive: [1] 1.5% | [2] -14.2% | [3] -2.55% | [4] 15.5% | [5] -10.2% | [6] -3%

CC(=O)N1CCCCC1C/C(C)=N/O (stereo not given)
inactive: [1] 3.55% | [2] 11.6% | [3] -5.95% | [4] -5.6% | [5] 1.35% | [6] 3.3%

CCOS(=O)(=O)c1ccc(F)c([N+](=O)[O-])c1
inactive: [1] 7.3% | [2] 5.6% | [3] -1.9% | [4] -47% | [5] 2.65% | [6] -2.1%

CN(C)Cc1cc(C(C)(C)C)cc(CN(C)C)c1O
inactive: [1] -4% | [2] -6.2% | [3] -13% | [4] -20.1% | [5] -36.4% | [6] -0.05%

CCOC(=O)/C=C/C(=O)OCC
inactive: [1] -2.15% | [2] -0.2% | [3] -4.8% | [4] -2.55% | [5] 6.65% | [6] -2.65%

COc1ccc(-c2cc(-c3ccccc3)[nH]c(=S)c2C#N)cc1
inactive: [1] -23.8% | [2] -19.8% | [3] -55.4% | [4] -19.1% | [5] 13.3% | [6] -30.1%

O=C(CC12C3C4C1C1C2C3C41CC(=O)NO)NO (stereo not given)
inactive: [1] -28.8% | [2] -28.1% | [3] -29.2% | [4] 11.9% | [6] -10.9%
